Consider 31 targets from the supplement of paper PMC10849652.

Of roughly 7,900 targets only a part is listed; those with a hit were picked by preference. About 0.6% of all pairs of compound and target were hits. Values without a mark were called inactive.

Sequence of UniProt Q96FX7 (Q96FX7 whole entry, looked up): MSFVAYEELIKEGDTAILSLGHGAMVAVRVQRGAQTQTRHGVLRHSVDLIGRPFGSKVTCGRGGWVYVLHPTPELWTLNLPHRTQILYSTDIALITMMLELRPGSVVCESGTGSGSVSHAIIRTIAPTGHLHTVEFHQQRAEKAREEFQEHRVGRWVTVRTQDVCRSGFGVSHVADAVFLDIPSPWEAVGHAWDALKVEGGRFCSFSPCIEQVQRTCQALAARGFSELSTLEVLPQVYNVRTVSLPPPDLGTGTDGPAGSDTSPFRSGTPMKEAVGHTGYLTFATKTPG
Sequence of UniProt P61960 (P61960 whole entry, looked up): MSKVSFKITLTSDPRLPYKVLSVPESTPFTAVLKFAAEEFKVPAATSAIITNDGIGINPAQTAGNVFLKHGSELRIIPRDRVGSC
Sequence of UniProt O60701 (O60701 whole entry, looked up): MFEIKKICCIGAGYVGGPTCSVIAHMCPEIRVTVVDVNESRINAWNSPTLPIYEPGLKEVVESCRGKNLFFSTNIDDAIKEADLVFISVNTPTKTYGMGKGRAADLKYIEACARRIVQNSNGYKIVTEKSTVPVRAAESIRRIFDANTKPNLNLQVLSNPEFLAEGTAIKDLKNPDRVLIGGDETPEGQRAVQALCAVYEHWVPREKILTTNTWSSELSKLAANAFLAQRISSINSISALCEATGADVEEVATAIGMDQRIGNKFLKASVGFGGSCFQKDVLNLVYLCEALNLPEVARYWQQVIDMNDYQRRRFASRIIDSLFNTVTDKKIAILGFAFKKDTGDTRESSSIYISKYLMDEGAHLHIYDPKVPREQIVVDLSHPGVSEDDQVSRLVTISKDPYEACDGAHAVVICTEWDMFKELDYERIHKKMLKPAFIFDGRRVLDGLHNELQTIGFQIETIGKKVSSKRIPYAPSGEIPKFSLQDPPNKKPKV
Sequence of UniProt Q5VIR6 (Q5VIR6 whole entry, looked up): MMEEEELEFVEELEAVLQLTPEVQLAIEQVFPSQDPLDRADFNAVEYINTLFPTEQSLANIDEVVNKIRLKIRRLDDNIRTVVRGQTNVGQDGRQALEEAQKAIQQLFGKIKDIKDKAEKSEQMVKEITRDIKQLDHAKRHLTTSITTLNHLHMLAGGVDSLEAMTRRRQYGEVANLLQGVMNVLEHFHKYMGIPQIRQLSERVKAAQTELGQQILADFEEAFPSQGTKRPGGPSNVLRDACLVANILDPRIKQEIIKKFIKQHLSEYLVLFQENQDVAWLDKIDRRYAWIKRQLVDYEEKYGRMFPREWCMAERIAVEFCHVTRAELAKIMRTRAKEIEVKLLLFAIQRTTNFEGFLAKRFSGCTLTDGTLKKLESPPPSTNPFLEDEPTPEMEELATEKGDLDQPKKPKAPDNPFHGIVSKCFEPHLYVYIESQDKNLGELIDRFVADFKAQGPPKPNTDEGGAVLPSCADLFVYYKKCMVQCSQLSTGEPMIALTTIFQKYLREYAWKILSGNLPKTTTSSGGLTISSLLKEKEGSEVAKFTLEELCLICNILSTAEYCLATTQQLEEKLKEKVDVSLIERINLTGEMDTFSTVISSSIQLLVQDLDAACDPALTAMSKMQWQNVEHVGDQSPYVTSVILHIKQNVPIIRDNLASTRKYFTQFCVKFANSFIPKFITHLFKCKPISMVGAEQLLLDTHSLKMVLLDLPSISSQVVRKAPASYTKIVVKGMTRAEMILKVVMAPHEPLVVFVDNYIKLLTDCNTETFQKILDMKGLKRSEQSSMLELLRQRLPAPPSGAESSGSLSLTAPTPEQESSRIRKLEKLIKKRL
Sequence of UniProt Q9BQB6 (Q9BQB6 whole entry, looked up): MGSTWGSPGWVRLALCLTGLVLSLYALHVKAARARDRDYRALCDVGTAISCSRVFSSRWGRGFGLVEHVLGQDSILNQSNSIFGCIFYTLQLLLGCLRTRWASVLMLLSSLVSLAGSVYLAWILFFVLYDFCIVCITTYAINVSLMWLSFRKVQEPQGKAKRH
Sequence of UniProt Q9BUB7 (Q9BUB7 whole entry, looked up): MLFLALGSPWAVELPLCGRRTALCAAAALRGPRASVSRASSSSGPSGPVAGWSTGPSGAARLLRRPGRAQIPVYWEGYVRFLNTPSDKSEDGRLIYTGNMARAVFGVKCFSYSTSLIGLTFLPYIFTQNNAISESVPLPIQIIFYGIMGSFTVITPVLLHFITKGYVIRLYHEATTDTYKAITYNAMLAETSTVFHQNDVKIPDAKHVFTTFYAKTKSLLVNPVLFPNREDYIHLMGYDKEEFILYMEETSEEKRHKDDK
Sequence of UniProt Q9H4I3 (Q9H4I3 whole entry, looked up): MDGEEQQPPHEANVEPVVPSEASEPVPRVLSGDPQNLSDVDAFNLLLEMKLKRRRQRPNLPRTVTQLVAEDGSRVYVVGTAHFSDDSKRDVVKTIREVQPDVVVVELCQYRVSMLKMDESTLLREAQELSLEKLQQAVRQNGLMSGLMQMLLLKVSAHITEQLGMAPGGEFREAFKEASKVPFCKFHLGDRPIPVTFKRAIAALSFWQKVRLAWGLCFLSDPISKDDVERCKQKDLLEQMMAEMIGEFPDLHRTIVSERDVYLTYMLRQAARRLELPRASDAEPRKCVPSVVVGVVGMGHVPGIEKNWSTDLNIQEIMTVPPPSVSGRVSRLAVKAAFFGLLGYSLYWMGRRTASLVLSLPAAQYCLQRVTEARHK
Sequence of UniProt P21796 (P21796 whole entry, looked up): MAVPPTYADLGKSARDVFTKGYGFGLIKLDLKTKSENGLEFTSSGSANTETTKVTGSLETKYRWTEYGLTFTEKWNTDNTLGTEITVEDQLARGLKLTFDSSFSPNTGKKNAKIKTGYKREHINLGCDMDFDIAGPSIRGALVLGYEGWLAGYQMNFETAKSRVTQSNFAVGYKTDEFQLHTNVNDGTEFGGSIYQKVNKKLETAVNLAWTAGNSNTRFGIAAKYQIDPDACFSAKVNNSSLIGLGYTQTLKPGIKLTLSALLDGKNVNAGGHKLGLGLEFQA
Sequence of UniProt Q5BJH2 (Q5BJH2 whole entry, looked up): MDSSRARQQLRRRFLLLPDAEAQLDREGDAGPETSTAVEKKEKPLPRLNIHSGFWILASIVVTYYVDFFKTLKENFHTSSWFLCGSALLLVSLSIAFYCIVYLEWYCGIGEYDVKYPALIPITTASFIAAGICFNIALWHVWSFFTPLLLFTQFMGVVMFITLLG
Sequence of UniProt Q9H270 (Q9H270 whole entry, looked up): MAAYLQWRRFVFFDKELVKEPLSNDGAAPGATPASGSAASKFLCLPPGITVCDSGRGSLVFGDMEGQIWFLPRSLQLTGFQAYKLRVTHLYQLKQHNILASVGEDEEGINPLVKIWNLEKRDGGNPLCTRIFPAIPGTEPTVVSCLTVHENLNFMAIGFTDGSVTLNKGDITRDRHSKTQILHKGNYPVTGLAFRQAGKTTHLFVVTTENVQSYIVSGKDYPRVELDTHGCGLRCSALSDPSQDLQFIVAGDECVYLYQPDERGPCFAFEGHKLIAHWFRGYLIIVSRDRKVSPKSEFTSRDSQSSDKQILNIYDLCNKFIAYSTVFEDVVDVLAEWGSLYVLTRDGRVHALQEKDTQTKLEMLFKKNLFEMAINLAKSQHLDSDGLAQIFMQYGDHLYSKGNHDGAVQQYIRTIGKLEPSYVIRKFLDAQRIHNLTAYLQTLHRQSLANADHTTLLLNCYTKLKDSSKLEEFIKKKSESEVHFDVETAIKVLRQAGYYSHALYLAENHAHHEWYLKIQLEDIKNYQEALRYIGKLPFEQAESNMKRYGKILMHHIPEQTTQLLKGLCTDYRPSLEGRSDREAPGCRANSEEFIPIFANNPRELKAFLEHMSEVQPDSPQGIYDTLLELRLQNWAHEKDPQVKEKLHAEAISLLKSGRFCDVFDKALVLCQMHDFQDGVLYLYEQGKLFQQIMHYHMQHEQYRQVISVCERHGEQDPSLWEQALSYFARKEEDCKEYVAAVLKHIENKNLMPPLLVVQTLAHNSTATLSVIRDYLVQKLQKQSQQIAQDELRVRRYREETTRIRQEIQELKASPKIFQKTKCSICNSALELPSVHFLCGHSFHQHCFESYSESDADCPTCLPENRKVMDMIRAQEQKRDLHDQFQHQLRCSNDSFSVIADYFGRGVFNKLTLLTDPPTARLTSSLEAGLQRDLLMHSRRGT
Sequence of UniProt Q9NX01 (Q9NX01 whole entry, looked up): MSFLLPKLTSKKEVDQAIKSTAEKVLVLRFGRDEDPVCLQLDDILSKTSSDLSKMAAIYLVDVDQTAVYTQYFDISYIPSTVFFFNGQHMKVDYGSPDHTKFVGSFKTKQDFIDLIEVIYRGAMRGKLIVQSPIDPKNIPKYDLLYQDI
Sequence of UniProt A6NIH7 (A6NIH7 whole entry, looked up): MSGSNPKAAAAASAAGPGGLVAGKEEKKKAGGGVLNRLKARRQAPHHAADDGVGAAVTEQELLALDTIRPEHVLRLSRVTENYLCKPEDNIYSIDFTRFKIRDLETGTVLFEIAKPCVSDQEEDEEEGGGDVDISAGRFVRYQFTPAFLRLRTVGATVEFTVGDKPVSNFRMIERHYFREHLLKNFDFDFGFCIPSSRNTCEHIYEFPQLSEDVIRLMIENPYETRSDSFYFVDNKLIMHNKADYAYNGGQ
Sequence of UniProt Q15906 (Q15906 whole entry, looked up): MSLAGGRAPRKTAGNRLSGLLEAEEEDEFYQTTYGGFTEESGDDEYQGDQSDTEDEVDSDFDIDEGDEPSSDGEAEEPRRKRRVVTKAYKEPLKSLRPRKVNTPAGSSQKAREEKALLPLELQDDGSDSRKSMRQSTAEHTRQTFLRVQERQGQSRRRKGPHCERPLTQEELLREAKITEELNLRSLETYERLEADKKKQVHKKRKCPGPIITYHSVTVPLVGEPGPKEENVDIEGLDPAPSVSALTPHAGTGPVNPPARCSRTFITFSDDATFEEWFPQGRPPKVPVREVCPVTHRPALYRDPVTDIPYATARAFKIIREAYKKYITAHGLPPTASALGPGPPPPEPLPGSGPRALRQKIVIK
Sequence of UniProt Q9UK41 (Q9UK41 whole entry, looked up): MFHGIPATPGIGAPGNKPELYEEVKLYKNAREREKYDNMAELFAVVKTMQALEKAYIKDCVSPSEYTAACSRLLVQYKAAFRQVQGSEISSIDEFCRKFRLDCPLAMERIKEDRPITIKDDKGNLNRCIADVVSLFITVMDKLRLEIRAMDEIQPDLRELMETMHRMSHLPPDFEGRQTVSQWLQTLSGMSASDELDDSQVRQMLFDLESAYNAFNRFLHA

Compound in the experiment: CC[C@@H]1C(=O)N(C)c2cnc(Nc3ccc(C(=O)NC4CCN(C)CC4)cc3OC)nc2N1C1CCCC1
Briefly: log2 fold change, soluble protein after heating vs DMSO (PISA); higher = thermal stabilisation; K562 cells, 10 uM, 30 min; active = over 0.2 and 3.5 SD of the protein, either way, in both replicates (recomputed). An outline of the steps:
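For each measurement, 10 μM compound was applied for 30 min to K562 cells at 2×10^6 cells/mL. Aliquots were heated for 3 min across 48°C-58°C, pooled, and extracted in PBS with 0.5% NP-40 at 4°C; the supernatant after 21,000xg for 90 min was soluble protein. This was quantified by TMTpro 16plex LC-MS/MS with channel sums equalised, and thermal stability was reported relative to control samples from duplicates, on a log2 fold-change scale.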
Regarding VPS11 (UniProt Q9H270), the log2 fold change is -0.284 (active). Then TXNL4B (UniProt Q9NX01), with 0.075; and USP3 (UniProt Q9Y6I4), with -0.173. Then TRIM4 (UniProt Q9C037), with 0.01; and TMEM128 (UniProt Q5BJH2), with -0.076. Then VPS53 isoform 4 (UniProt Q5VIR6), with -0.095; and TUBA4A (UniProt P68366), with -0.024. For the target VDAC1 (UniProt P21796), the log2 fold change was 0.019. The value for UBA52 (UniProt P62987) was 0.227. The value for VPS28 (UniProt Q9UK41) was -0.057. The value for UNC119B (UniProt A6NIH7) was -0.168; that for TRMT61A (UniProt Q96FX7) was 0.044.

As to WNK1 isoform 7 (UniProt Q9H4A3), the log2 fold change is -0.021. Then TTI2 (UniProt Q6NXR4), with -0.173; and TTC33 (UniProt Q6PID6), with 0.038; and UTP3 (UniProt Q9NQZ2), with 0.067. Then VPS13B (UniProt Q7Z7G8), with -0.01; and TMEM70 (UniProt Q9BUB7), with 0.005.

As for UBE4B isoform 4 (UniProt O95155), the log2 fold change is -0.046. The value for VPS72 isoform 2 (UniProt Q15906) was -0.261; that for UBIAD1 (UniProt Q9Y5Z9) was -0.008.

Turning to TRIM44 (UniProt Q96DX7), the log2 fold change was 0.003. The value for UGDH (UniProt O60701) was -0.041. Then TRABD (UniProt Q9H4I3), with 0.245; and UBXN8 (UniProt O00124), with 0.081. Then UCHL5 isoform 3 (UniProt Q9Y5K5), with -0.008; and UFM1 (UniProt P61960), with 0.025; and TSC2 (UniProt P49815), with -0.062. Regarding TMEM9B (UniProt Q9NQ34), the log2 fold change is 0.035. For the target VKORC1 (UniProt Q9BQB6), the log2 fold change is -0.006. Then TMEM179B (UniProt Q7Z7N9), with 0.05.
